Outcome data for seven compounds are collected here from PubChem BioAssay AID1845225 (National Center for Advancing Translational Sciences (NCATS), 2023).

Records with an inconclusive call do not appear. The source made the active and inactive calls. The call rests on the fitted dose curve; in most records, active means well fitted curve in the direction sought with a large enough effect; inconclusive means small, poorly fitted or top-dose-only effect, or effect the other way, or another doubt; inactive means no such curve, though single readings can be large or run the other way.

The experiment in a line: Confirmatory redox qHTS assay for identification of artifact compounds. The conditions noted are these: Amplex Red/HRP redox cycling with DTT, fluorescence; series mostly up to 39 µM. From the text:
PI: Alexander Tropsha Ph.D. UNC Eshelman School of Pharmacy University of North Carolina, Chapel Hill, North Carolina Hits from high-throughput screening (HTS) of chemical libraries are often false positives due to their interference with the assay detection technology. In response to this problem, we generated the largest publicly available library of chemical liabilities and developed a free webtool to predict HTS artifacts, both of which are described herein. More specifically, we generated, curated, and integrated HTS datasets for thiol reactivity, redox activity, and luciferase (firefly and nano) activity. Using these curated datasets, we developed and validated several Quantitative Structure-Interference Relationship (QSIR) models to predict nuisance behavior. […] These models were employed for virtual profiling of the National Center for Advancing Translational Science's (NCATS) in-house library, and 256 compounds for each assay were selected for the experimental validation of nuisance behavior. The BA for these external predictions ranged from 58 to 78% for compounds within the applicability domains of the models. […] The models developed in this study, along with aggregation models previously developed by our group (SCAM Detective) were implemented in "Liability Predictor," an online tool which may be used as part of chemical library design or for triaging HTS hits. Both the models and the curated datasets are publicly available at https://liability.mml.unc.edu/.
PROTOCOL TABLE SEQUENCE No. (e.g., 1, 2, 3, etc.); […] (e.g., Cells, Incubation, Reagent, etc.); VALUE; DESCRIPTION. 1; Reagent; 3 uL; Amplex Red and HRP mixture. 2; Compounds and control; 16 nL; Kalypsis pin tool (Wako USA) equipped with a 1536-well pin head. 3; Incubation; 15 min. 4; Reagent; 1 uL; […]. 5; Incubation; 30 min. 6; Detection; Fluorescence, ViewLux microplate reader, 525 nm excitation, 598 nm emission. NOTES (numbers refer to Sequence numbers above) 1. 3 uL of a mixture containing Amplex Red (25 uM final concentration) and horseradish peroxidase (HRP; 250 mU/mL final concentration) in assay buffer (HBSS) was dispensed into all wells of a 1536-well assay plate (solid-bottom black plate; Greiner Bio One, Monroe, NC). 2. […] 3. 15 min. incubation at room temperature protected from light. 4. 1 uL of DTT (prepared fresh; final concentration 250 uM) was dispensed for a final assay volume of 4 uL. 5. Plates were centrifuged (121xg, 15 seconds) and incubated for 30 minutes at room temperature protected from light. 6. Samples were read for fluorescence (Ex/Em = 525(20)/598(25) nm) on a ViewLux CCD imager (PerkinElmer). Data were normalized to DMSO (0% activity) and DA3003 (10 uM final concentration; 100% activity) and the resulting percent inhibition data were fitted to a 4-parameter Hill equation using NCATS in-house software.
As for `Cn1c(=O)n(C)c2cc(CNCCc3ccccc3)ccc21`, the outcome was inactive.
Regarding `Oc1cccc[c]1[Hg][Cl]`, the compound was called inactive.
Next, `CCCOC(=O)c1ccccc1C(=O)OCCC`: “inactive”; `CSc1nc(NC(C)C)nc(NC(C)C)n1`: “inactive”; `Clc1ccc(C(Cl)(Cl)Cl)cc1Cl`: “inactive”.
Take `Cc1ccc(C(C)C)c(OCC(=O)N2CCN(CCc3ccncc3)CC2)c1`: the outcome was inactive.
Consider `CCOc1ccc(CCNC(=O)c2cc3ccccc3n2CCN2CCOCC2)cc1OCC`, for which the call was inactive.
